Data on 21 compounds can be found in PubChem BioAssay (NCATS).

The structures appear in SMILES notation. Records with an inconclusive call do not appear. Unmarked numbers belong to inactive results. Active and inactive are the calls of the source. Calls come from the whole dose curve; as a rule, active = well fitted curve in the direction sought with a large enough effect; inconclusive = small, poorly fitted or top-dose-only effect, or another doubt; inactive = no such curve, though single readings can be large; an effect the other way counts as inactive or inconclusive.

In experiment [1] the target is Rap guanine nucleotide exchange factor 3 (Homo sapiens) (UniProt O95398). Description: Confirmatory qHTS for antagonist of cAMP-regulated guanine nucleotide exchange factor 3 (EPAC1) (AID 1645880). Note: nearly all actives have a fitted effect of over 55% in size. Note: potency is the fitted concentration of half-maximal effect. In a few lines:
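Released BODIPY-GDP fluoresces less than Rap1-bound BODIPY-GDP; the signal is followed at 480/540 nm at 5-min intervals over 30 min, after 5 min at room temperature. Reactions contain 100 nM EPAC1, 250 nM RAP1B-BODIPY-GDP and 50 uM GDP; results are normalized to ATA and DMSO.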
(qHTS replaces the single test concentration by a dilution series.)

For experiment [2] the target is unchanged. Description: Confirmatory qHTS for agonist of cAMP-regulated guanine nucleotide exchange factor 3 (EPAC1) (AID 1645881).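 Note: EPAC1 catalysed release of BODIPY-GDP from Rap1B seen as fluorescence loss; 100% = effect of cAMP agonist control; nearly all actives have a fitted effect of over 75% in size.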
Experiment [3] addresses Rap guanine nucleotide exchange factor 4 (Homo sapiens) (UniProt Q8WZA2). Description: Confirmatory qHTS for agonist of cAMP-regulated guanine nucleotide exchange factor 4 (EPAC2) (AID 1645884).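 Note: nucleotide exchange releases bodipy-GDP from Rap1 and this lowers its fluorescence; % is set by controls: 0 for no effect and ±100 for the full control effect; nearly all actives have a fitted effect of over 65% in size.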
Experiment [4] has the same target. Description: Confirmatory qHTS for antagonist of cAMP-regulated guanine nucleotide exchange factor 4 (EPAC2) (AID 1645885). For activity change, negative = inhibition: % is set by controls: 0 for no effect and ±100 for the full control effect. Note: nearly all actives have a fitted effect of over 25% in size. Note: potency is the fitted concentration of half-maximal effect.
The target of experiment [5] is Rap guanine nucleotide exchange factor 3 (Homo sapiens) (UniProt O95398). Description: Counterscreen qHTS for antagonist of cAMP-regulated guanine nucleotide exchange factor 3 (EPAC1) (AID 1645888). Note: % of control where 0% means no effect. In a few lines:
(§1)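 Rap1B-BODIPY-GDP 250 nM + GDP 50 uM; cpds 7-pt, final 9.74 nM–152 uM (activator mode) or from 7.32 nM upwards (inhibitor mode); RT; FI 480/540 nm at 5 and 30 min, then ± cAMP, reread.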
(In general: Counterscreens check selectivity or assay interference.)

The target is the same in experiment [6]. Description: Counterscreen qHTS for agonist of cAMP-regulated guanine nucleotide exchange factor 3 (EPAC1) (AID 1645889). Note: % of control where 0% means no effect; nearly all actives have a fitted effect of over 40% in size. In a few lines:
as §1

Chain of Rap guanine nucleotide exchange factor 4 (Homo sapiens) (Q8WZA2 whole entry, looked up): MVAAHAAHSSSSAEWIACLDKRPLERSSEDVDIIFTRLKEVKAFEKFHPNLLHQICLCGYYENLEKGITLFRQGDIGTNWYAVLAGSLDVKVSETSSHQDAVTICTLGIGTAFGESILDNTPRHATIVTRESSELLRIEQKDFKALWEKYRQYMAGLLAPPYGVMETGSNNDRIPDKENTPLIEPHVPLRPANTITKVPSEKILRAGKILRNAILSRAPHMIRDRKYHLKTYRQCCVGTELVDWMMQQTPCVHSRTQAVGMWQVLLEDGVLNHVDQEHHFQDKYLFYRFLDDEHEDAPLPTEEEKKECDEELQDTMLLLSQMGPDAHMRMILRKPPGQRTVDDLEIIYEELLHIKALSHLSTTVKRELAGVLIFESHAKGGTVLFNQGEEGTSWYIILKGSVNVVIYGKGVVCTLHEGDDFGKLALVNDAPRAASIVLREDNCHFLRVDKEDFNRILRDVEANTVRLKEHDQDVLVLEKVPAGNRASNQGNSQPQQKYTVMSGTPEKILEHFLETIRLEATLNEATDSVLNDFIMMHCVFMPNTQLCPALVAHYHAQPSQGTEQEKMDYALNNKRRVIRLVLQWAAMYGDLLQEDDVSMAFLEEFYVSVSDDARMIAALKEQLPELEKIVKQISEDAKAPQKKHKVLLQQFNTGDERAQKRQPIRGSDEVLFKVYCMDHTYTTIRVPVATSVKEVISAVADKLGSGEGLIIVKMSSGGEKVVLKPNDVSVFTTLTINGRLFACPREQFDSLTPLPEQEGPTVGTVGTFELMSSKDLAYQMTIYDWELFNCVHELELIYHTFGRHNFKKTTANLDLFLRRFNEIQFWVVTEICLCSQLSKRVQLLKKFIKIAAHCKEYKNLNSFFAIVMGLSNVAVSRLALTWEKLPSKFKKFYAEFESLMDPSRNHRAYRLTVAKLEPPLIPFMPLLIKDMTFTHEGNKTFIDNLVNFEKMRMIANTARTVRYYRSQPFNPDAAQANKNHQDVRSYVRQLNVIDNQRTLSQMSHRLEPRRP
Chain of Rap guanine nucleotide exchange factor 3 (Homo sapiens) (O95398 whole entry, looked up): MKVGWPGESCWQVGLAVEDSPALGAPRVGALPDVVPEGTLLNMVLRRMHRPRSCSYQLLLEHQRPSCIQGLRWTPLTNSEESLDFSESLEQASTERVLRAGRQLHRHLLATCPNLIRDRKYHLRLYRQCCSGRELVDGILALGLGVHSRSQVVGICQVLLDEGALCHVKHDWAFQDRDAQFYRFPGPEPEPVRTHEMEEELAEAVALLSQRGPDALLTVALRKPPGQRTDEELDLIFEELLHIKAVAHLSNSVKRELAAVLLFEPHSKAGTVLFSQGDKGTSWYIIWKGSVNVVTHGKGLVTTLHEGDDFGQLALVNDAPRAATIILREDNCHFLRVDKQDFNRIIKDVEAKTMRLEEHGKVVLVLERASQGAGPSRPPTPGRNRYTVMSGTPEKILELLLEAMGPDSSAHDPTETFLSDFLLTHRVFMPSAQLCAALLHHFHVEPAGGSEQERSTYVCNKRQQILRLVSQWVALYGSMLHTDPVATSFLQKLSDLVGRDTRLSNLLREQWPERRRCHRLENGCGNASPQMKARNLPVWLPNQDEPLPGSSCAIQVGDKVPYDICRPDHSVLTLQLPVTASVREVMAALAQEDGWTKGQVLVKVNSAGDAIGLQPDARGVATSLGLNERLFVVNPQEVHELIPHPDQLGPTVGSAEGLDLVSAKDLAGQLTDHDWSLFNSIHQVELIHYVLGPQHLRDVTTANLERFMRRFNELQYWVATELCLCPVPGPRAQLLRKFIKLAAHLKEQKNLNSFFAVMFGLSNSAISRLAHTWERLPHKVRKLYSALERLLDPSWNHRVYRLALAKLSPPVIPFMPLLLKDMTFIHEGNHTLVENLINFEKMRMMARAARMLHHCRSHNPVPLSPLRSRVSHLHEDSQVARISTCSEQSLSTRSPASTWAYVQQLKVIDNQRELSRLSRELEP

Consider `CCOC(=O)c1sc(NC(=O)c2ccncc2)nc1C`, for which the Potency entry in experiment [1], in experiment [2], in experiment [3], in experiment [4], in experiment [5] and in experiment [6] was “inactive” each time.
As for `COc1ccc(N(C)S(=O)(=O)c2cccc3nsnc23)cc1`, the Potency entry in experiment [1], in experiment [2], in experiment [3], in experiment [4], in experiment [5] and in experiment [6] was “inactive” throughout.
Turning to `O=C(NCCC(=O)N(CCc1ccccc1)Cc1ccccc1)c1ccccc1Cl`, the Potency result in experiment [1], in experiment [2] and in experiment [4] was “inactive” in each case. Moreover, the activation in experiment [3] is 0.223% [at 17.1 µM, percent relative to cAMP agonist control]; in experiment [6], 7.42% [at 30.8 µM]. Further, the activity change, negative = inhibition in experiment [5] was -6.01% [at 30.8 µM].
As for `O=C(Nc1sc(-c2ccccc2)cc1C(=O)O)c1ccccc1`, in experiment [1], the Potency is 75.7 µM (active). The Potency result in experiment [2], in experiment [3], in experiment [4], in experiment [5] and in experiment [6] was “inactive” each time.
For the compound `Cc1cccc(/C(N)=N/OC(=O)Cc2cccc3ccccc23)c1`, the Potency entry in experiment [1], in experiment [2] and in experiment [4] was “inactive” throughout. Further, the activation in experiment [3] is 2.49% [at 17.1 µM, percent relative to cAMP agonist control]; in experiment [6] it was -1.93% [at 30.8 µM]. The activity change, negative = inhibition in experiment [5] was -15.4% [at 30.8 µM].
Take `COc1cn(CC(=O)Nc2cccc(C)c2C)c(CN2CCCCC2)cc1=O`: the Potency entry in experiment [1], in experiment [2], in experiment [3], in experiment [4], in experiment [5] and in experiment [6] was “inactive” in each case.
Turning to `CCOC(=O)N(C)c1c(CC)nc2c(OCc3ccc(OC(F)F)cc3)cccn12`, the Potency result in experiment [1], in experiment [2], in experiment [3], in experiment [4], in experiment [5] and in experiment [6] was “inactive” throughout.
For `CC(=O)Nc1ccc(Nc2nc3ccccc3nc2NS(=O)(=O)c2ccc(Cl)c([N+](=O)[O-])c2)cc1`, the Potency in experiment [1] is 50.1 µM (active). The Potency entry in experiment [2] and in experiment [4] was “inactive” each time. The activation in experiment [3] was -3.97% [at 17.1 µM, percent relative to cAMP agonist control]; in experiment [6], 21.8% [at 30.8 µM]. Further, the activity change, negative = inhibition in experiment [5] is -36.3% [at 30.8 µM].
With `COc1ccc(-c2oc3cccnc3c2C#CCO)cc1`, the Potency entry in experiment [1], in experiment [2], in experiment [3], in experiment [4], in experiment [5] and in experiment [6] was “inactive” in each case.
With `COc1ccc(N(C)C(=O)CC2(CC(=O)O)CCCCC2)cc1`, the Potency result in experiment [1], in experiment [2] and in experiment [4] was “inactive” in each case. Moreover, the activation in experiment [3] was 8.49% [at 17.1 µM, percent relative to cAMP agonist control]; in experiment [6] it was 2.37% [at 30.8 µM]. For the same compound, the activity change, negative = inhibition in experiment [5] was 1.07% [at 30.8 µM].
As to `CCOC(=O)c1oc2ccccc2c1CN1CCN(C(=O)c2ccccc2)CC1`, the Potency entry in experiment [1], in experiment [2], in experiment [3], in experiment [4], in experiment [5] and in experiment [6] was “inactive” in each case.
Regarding `CCOC(=O)c1cc(C(C)(C)C)nc(SC)c1C#N`, the Potency entry in experiment [1], in experiment [2], in experiment [3], in experiment [4], in experiment [5] and in experiment [6] was “inactive” throughout.
Turning to `CCC(=O)N1c2nc(C(C)C)nn2C2(CCCCC2)[C@@H]2CCCC[C@@H]21`, the Potency result in experiment [1], in experiment [2], in experiment [3], in experiment [5] and in experiment [6] was “inactive” throughout. Moreover, in experiment [4], the outcome is “inactive [at 12.7 µM]”.
For `CCc1ccc(OCCCSc2nc(-c3ccc(C(C)(C)C)cc3)nc3cc(=O)[nH]n23)cc1`, the Potency in experiment [1] is 42.6 µM (active). The Potency result in experiment [2], in experiment [3], in experiment [4], in experiment [5] and in experiment [6] was “inactive” each time.
`Cc1cc(C)c2nc(C)cc(Nc3ccc(C(=O)NCCO)cc3)c2c1`: the Potency entry in experiment [1], in experiment [2], in experiment [3], in experiment [4], in experiment [5] and in experiment [6] was “inactive” throughout.
For the compound `CC1(C(=O)O)CCC2(C)CCC3(C)C(=CC(=O)C4C5(C)CCC(=O)C(C)(C)C5CCC43C)C2C1` (stereo unspecified), the Potency result in experiment [1], in experiment [2], in experiment [3], in experiment [4], in experiment [5] and in experiment [6] was “inactive” in each case.
Consider `COc1ccc(OC)c(/C=C2\SC(=S)N(NS(=O)(=O)c3ccccc3)C2=O)c1`, for which the Potency in experiment [1] is 23.9 µM (active); in experiment [4], 33.8 µM (active). The Potency result in experiment [2], in experiment [3], in experiment [5] and in experiment [6] was “inactive” throughout.
As for `CC(=O)N1c2ccc(S(=O)(=O)N(C)Cc3ccco3)cc2CC1C` (stereo unspecified), the Potency result in experiment [1], in experiment [2], in experiment [3], in experiment [4], in experiment [5] and in experiment [6] was “inactive” in each case.
Turning to `Cc1ccc(OCCC(=O)OCC(=O)NNC(=O)c2ccccc2)cc1`, the Potency entry in experiment [1], in experiment [2] and in experiment [4] was “inactive” in each case. The activation in experiment [3] was 0.0575% [at 17.1 µM, percent relative to cAMP agonist control]; in experiment [6] it was 0.419% [at 30.8 µM]. For the same compound, the activity change, negative = inhibition in experiment [5] was -6.38% [at 30.8 µM].
`CCOC(=O)C1=C(C)N=C2SC=C(C)N2C1c1ccc(OC)cc1` (stereo unspecified): the Potency result in experiment [1], in experiment [2], in experiment [3], in experiment [4], in experiment [5] and in experiment [6] was “inactive” each time.
As to `COCCNC(=O)c1ccc2c(c1)N(Cc1ccc(C(F)(F)F)cc1)C(=O)c1ccccc1S2`, the Potency result in experiment [1], in experiment [2], in experiment [3], in experiment [4], in experiment [5] and in experiment [6] was “inactive” throughout.
